# Pf Dd2 inh – inhibitors of Plasmodium falciparum Dd2 growth; P. falciparum Dd2 growth, SYBR Green, 72 h; Potency, µM (highest dose often 28.9 µM), for inactives: at the highest dose activity, negative = inhibition, actives largely listed as inhibitors; 120,000 compounds, 4.3% hits; active = well fitted inhibition curve with a large enough effect;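 note: plate controls were DMSO vehicle for no effect and reference drug for full effect; nearly all actives have a fitted effect of over 65% in size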
#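 Infected erythrocytes (Dd2, 0.3% parasitemia, 2.5% hematocrit final) are added to compound in RPMI-1640/Albumax II medium, grown 72 h at 37C in low oxygen, then lysed with saponin/Triton-X containing SYBR Green and read by fluorescence.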
# Numbers without * were called inactive; i = inactive; ! = not confirmed by another sample; [ ] = dose if it differs, or a comment. This is one part of a sample in which hits are shown more often than they occur. Potency is the fitted concentration of half-maximal effect.
SMILES,Pf Dd2 inh
COc1ccc(CN2CC[C@H]3COC(=O)N3c3ccc(OC)cc3C2)cc1,-20%[44.1 µM]
O=C(NCc1ccc(F)cc1)N1CCCC(Cc2nncn2-c2ccccc2)C1 (stereo not given),i
O=C(NCc1ccc2c(c1)OCO2)c1ccc2c(c1)N(Cc1ccccc1)C(=O)c1ccccc1S2=O (stereo not given),30%
Cc1cc(C)cc(Oc2coc3c(CN4CCN(C)CC4)c(O)ccc3c2=O)c1,i
CC(C)Oc1ccc2c(NC(=O)CCn3cncn3)nn(Cc3ccccc3)c2c1,-16%
O=C(Cc1n[nH]c(=O)c2ccccc12)NC1CCCc2c1[nH]c1ccccc21 (stereo not given),-17%
COC(=O)c1ccccc1NC(=O)C1CCCN(c2ncnc3onc(C)c23)C1 (stereo not given),-2%
Cc1ccc(Cn2c(=O)n(-c3ccccc3)c(=O)c3ccc(C(=O)NCc4ccco4)cc32)cc1,-16%
COCc1nc2nc(-c3ccccc3)c(-c3ccc(OC)cc3)cc2n1C,i
CCCCCNc1ncnc2c1CN(c1ccc(Cl)cc1)C(=O)CN2C,-25%
CCc1ccc(CN2CCCC(CO)(Cc3ccc(F)cc3F)C2)cc1 (stereo not given),-2%
COc1ccc(N2CC(C(=O)NCC3CC3)NC2=O)cc1 (stereo not given),-13%[44.1 µM]
O=C(NCc1cccnc1)C1=NOC2CN(C(=O)C3CC3)CC12 (stereo not given),12%
NC1CC(c2nnc(COc3ccc4c(c3)CCNCC4)n2C2CC2)C1 (stereo not given),10µM*!
C=CCNC(=O)N1CC[C@H]2CC(=O)N(CCc3cccc(OC)c3OC)CC[C@H]2C1,-20%[44.1 µM]
CCc1ccccc1N1C(=O)N(CC(=O)c2ccc(OC)cc2)c2ccccc2S1(=O)=O,-29%
COc1ccc(CCNC(=O)c2ccc3c(c2)ncn3-c2ccc(C(C)C)cc2)cc1OC,11µM*
Cc1cn(CCn2ccnc2-c2nc[nH]c2C)nn1,-6%
C[S+](=O)([O-])N1CCC2(CC1)C(=NC1CCCC1)NC(=O)N2c1cc(F)cc(F)c1,24%
CCOc1cc(C)c(CN2CCCC(O)(CN(C)C)C2)cc1C(C)C (stereo not given),2.8µM*
O[C@@H]1CN(Cc2ccc(-n3cccn3)cc2)CC[C@H]1c1ccc(F)cc1,3.5µM*
COc1cc(NC(=O)[C@H]2CCC[C@H]2NC(=O)c2cnc(C)cn2)cc(OC)c1,5%
CCOC(=O)c1ccc(N2C(=O)c3n[nH]c(-c4cccs4)c3C2c2ccc(OC)cc2OC)cc1 (stereo not given),11µM*
COc1ccc(-n2nc3c(N4CCCC(C(=O)NCc5cccc(F)c5)C4)nnc(C)c3c2C)cc1 (stereo not given),11µM*
Cn1nc(CC2CCN(c3cc(N)ncn3)CC2)n(-c2ccccc2)c1=O,11%
SMILES,Pf Dd2 inh
O=C(NCC1CC1)C1Cn2cccc2C(=O)N1Cc1ccccc1 (stereo not given),-21%
COCCN1CC(CO)C2(CCN(C(=O)Cc3ccccc3C)CC2)C1 (stereo not given),5%
CN(Cc1ccccn1)c1ccc(-c2nc(Cc3ccc(F)cc3)no2)cn1,-27%
Cc1nnc(-c2cc(N3CCN(c4ccccn4)CC3)ccn2)n1C1CCCCC1,-4%[44.1 µM]
COc1ccc(C(=O)N2[C@@H]3CC[C@H]2CC(NC(=O)c2cnc(C)cn2)C3)cc1OC (stereo not given in full),i
CC(Oc1ccc2ccccc2c1)C(=O)N1CCCOCC1 (stereo not given),-15%
Cc1oc2c(c1C(=O)N1CCOCC1)CN(C(=O)c1ccncc1)CC2,-28%
CC(C)S(=O)(=O)N1CCC(OC2CCN(Cc3cccnc3)CC2)CC1,20%
O=C(NCCCN1CCCc2ccccc21)c1cccnc1N1CC2CC(C1)[C@H]1CCCC(=O)N1C2 (stereo not given in full),i
COC(=O)c1ccc(NC(=O)CSc2cn(CC(=O)N3CCCCC3)c3ccccc23)cc1,-9%
Cc1cc(Cn2cc3c4c(cccc42)[C@H](CC(C)C)N[C@H](C(=O)O)C3)no1,i
COc1ccc(-c2nn(-c3ccccc3)cc2C(=O)Nc2ccccc2OC)cc1,i
O=C(NC1CCN(c2cc(-c3ccc(F)cc3)[nH]n2)C1)c1ccc2[nH]ccc2c1 (stereo not given),5µM*
CC(C)NC(=O)NC[C@H]1O[C@@H]2C[C@@H](CC(=O)N3CCOCC3)O[C@@H]2[C@@H]1O,30%[44.1 µM]
CC(C)CN[C@H]1[C@H](O)[C@@H](N2CCC(Cc3ccccc3)CC2)[C@@H]2OC[C@H]1O2,4µM*
COc1cccc(NC(=O)C2CC(=O)N(c3n[nH]c4cc(Br)ccc34)C2)c1 (stereo not given),10%
NC(=O)c1cccc(-c2cc(-c3cccnc3)c3cncn3c2)c1,-4%[44.1 µM]
COCC1CN(C(C)=O)CC12CCN(C(=O)CCCc1ccccc1)CC2 (stereo not given),i
COc1ccc(CC(=O)NCCc2csc(-c3ccc(Cl)cc3)n2)cc1,-13%
O=C(COc1ccc(Cl)cc1)Nc1cccc(-c2nnc3n2CCCC3)c1,3.2µM*
CC(=O)Nc1ccc(NC(=O)c2cccc(CN3CCCC(C#N)C3)c2)cc1 (stereo not given),-10%
CCOC(=O)c1ccc(NC(=O)C2CCCN(c3cnccn3)C2)cc1 (stereo not given),-11%
COc1ccc(-c2cc(C(=O)N3CCOCC3)c3c(C4CCCN4)nn(C)c3n2)cc1 (stereo not given),-26%
COc1ccc(NC(=O)Cn2nc3c(cc2=O)CCCC3)cn1,-16%
CN(C)C(=O)NC[C@@H]1CC[C@H]2C[C@@H]1C2(C)C,-17%[44.1 µM]
SMILES,Pf Dd2 inh
COc1ccccc1NC(=O)c1c(NC(=O)c2cccs2)sc2c1CCC(C(C)(C)C)C2 (stereo not given),8%
COc1cc(NC(=O)CCc2nc(-c3cccs3)no2)cc(OC)c1OC,-4%
COc1ccc2nc([C@H]3CCN(Cc4ccncc4)C3)[nH]c2c1,i
Cc1nc(-c2ccc(CNC(=O)CN3CCN(c4ncccn4)CC3)cc2)no1,-13%
Cc1ccc(SCCN(C)c2cc(C3CC(O)C3)nc(N)n2)cc1 (stereo not given),5.6µM*
Cc1n[nH]c(C)c1CCCNC(=O)C1CC2(CCNCC2)CN1 (stereo not given),10%
O=C(CCn1cnc2ccccc2c1=O)N1CCCC(Nc2ccccc2)C1 (stereo not given),2%
COc1ccc(OC)c(CNC(=O)[C@H]2CCC[C@H]2NC(=O)c2cnc(C)cn2)c1,7%
Cc1ccc(NC(=O)c2cc(-c3ccc[nH]3)n[nH]2)cc1F,-5%
COc1cccn(CC(=O)N(C)CCn2nc(C)cc2C)c1=O,0%
Cn1ncc(N2CCCC(CC(=O)O)C2)cc1=O (stereo not given),14%
CC(C)NC(=O)N(C1CC1)C1CCOC2(CCN(C(=O)NC3CCCCC3)CC2)C1 (stereo not given),10%
O=C(N[C@H]1CCN2C(=O)N(c3ccc(OC(F)(F)F)cc3)C(=O)[C@@H]2C1)c1cnccn1,-9%[44.1 µM]
CCc1noc(-c2cn(C3CCN(C(=O)c4ccc(OC)cc4C)C3)nn2)n1 (stereo not given),-7%
O=C(N[C@H]1CCN2C(=O)c3cc(-c4ccccc4)ccc3NC(=O)[C@H]12)c1cccc(F)c1,-3%[44.1 µM]
CCCOc1nccnc1NC1CCN(C(=O)c2ccccn2)CC1,i[5.79 µM]
CC1=C[C@@H](CO)[C@H](C(C)C)C[C@H]1CC(=O)N1CCN(CCO)CC1,i

# From PubChem BioAssay
